# From PubChem BioAssay
# L3MBTL1 block: blocks human L3MBTL1 | Potency, µM (doses to about 57.1 µM), inactives show at the highest dose activity, negative = inhibition, actives largely listed as inhibitors | 0.66% of 230,000 active | AID 485360 | AlphaScreen L3MBTL1–H3K9me1 peptide binding | Q9Y468; further: on the % scale 0 is the no-effect control and ±100 the full control effect; nearly all actives have a fitted effect of over 60% in size
#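 L3MBTL1 (50 nM) pre-complexed 30 min with biotinylated H3(1-15)K9me1 peptide (75 nM), then compounds added for 30 min at room temperature; AlphaScreen streptavidin donor/nickel chelate acceptor beads (10 ug/mL final) read after 30 min dark incubation.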
# Sfp inh: blocks B. subtilis Sfp PPTase activity | Biochemical Sfp PPTase activity, qHTS | Potency, µM, for inactives: largest response in the series, negative = inhibition, actives largely listed as inhibitors | 3.5% of 310,000 active;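 further: the enzyme is Sfp with the accession as filed and its product quenches rhodamine fluorescence; 0% = enzyme reaction without inhibitor and -100% = no enzyme wells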
#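 Fluorescence-quenching assay: 15 nM Sfp-PPTase preincubated 15 min at room temperature with compound, then 5 uM rhodamine-CoA and 12.5 uM BHQ-2-labelled YbbR peptide added. Fluorescence (ex 525/em 598 nm) read at start and after 30 min; difference gives rate.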
# BAZ2B inh: BAZ2B (human) inhibition; AID 504333; AlphaScreen BAZ2B-H3K14Ac peptide displacement; Q9UIF8; Potency, µM (highest dose often 114 µM), for the others: top-dose activity change, negative = inhibition, most hits filed as inhibitors; 4.4% of 360,000 active; further: on the % scale 0 is the no-effect control and ±100 the full control effect; nearly all actives have a fitted effect of over 60% in size
#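 AlphaScreen displacement of biotin-H3(5-23)K14Ac peptide (50 nM final) from BAZ2B (50 nM final) in PBS pH 7.4, 0.01% Tween-20; complex preformed 30 min RT, then compounds (top 110 uM) 30 min RT, beads 20 min dark.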
# HP1b binding inh: HP1-beta chromodomain-methylated histone interaction inhibition. P83916. AlphaScreen HP1-beta / biotin-H3K9me3 peptide binding. Potency, µM (titrated, usually from 114 µM), inactives show top-dose activity change, negative = inhibition, hits mostly inhibitors. 0.56% of 390,000 active. AID 540317; further: nearly all actives have a fitted effect of over 70% in size
# Target sequence (P83916 whole entry, looked up): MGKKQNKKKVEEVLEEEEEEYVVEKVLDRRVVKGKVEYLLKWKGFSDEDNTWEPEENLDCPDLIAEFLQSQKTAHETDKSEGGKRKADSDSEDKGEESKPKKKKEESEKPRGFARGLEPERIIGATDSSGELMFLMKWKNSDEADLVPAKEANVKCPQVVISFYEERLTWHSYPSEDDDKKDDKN
#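 HP1-beta protein (50 nM final) preincubated 30 min at room temperature with biotinylated H3(1-18)K9me3 peptide (50 nM) in PBS pH 7.4, 0.01% Tween-20, then compound added for 30 min. AlphaScreen streptavidin donor/nickel chelate acceptor beads (10 ug/mL final), 30 min dark, luminescence read.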
# JMJD2A Tudor: blocks the human JMJD2A Tudor domain; AlphaScreen JMJD2A-Tudor / H3K4me3 peptide binding; Potency, µM (titrated, usually from 114 µM), for inactives: top-dose activity change, negative = inhibition, actives largely listed as inhibitors; O75164; AID 504339; 4.4% of 390,000 active; further: on the % scale 0 is the no-effect control and ±100 the full control effect; nearly all actives have a fitted effect of over 50% in size
# G9a inh: G9a (human) methyltransferase inhibition | Q96KQ7 | G9a H3K9 monomethylation, AlphaScreen, 2 h | Potency, µM (top dose mostly 102 µM), inactives show at the top dose activity, negative = inhibition, actives largely listed as inhibitors | 8.8% of 350,000 active | AID 504332; further: on the % scale 0 is the no-effect control and ±100 the full control effect; nearly all actives have a fitted effect of over 75% in size
# Target sequence (Q96KQ7 913-1193 limits assumed): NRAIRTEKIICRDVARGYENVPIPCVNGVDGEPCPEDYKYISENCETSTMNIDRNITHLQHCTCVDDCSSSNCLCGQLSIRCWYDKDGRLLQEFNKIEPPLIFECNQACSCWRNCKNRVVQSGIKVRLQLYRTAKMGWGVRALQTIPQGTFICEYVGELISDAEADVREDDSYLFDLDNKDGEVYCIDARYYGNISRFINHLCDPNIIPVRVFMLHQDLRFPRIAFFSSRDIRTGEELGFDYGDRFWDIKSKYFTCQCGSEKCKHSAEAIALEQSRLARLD
#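 Enzyme 20 nM + cpd, 15 min RT; add b-H3K9 pep 500 nM / SAM 20 uM; 2 h RT; anti-H3K9me1 Ab 0.5 ug/mL + SA donor / anti-rabbit acceptor beads 20 ug/mL each, 10 min; AlphaScreen read.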
# The depositor's hits bear a star; ? = inconclusive; / = no result given; [ ] = dose if it differs, or a comment. A selection: hits, their analogues and other compounds. The true share with any hit is near 12%. The call rests on the fitted dose curve; in most records, active means well fitted curve in the direction sought with a large enough effect; inconclusive means small, poorly fitted or top-dose-only effect, or another doubt; inactive means no such curve, though single readings can be large; an effect the other way counts as inactive or inconclusive. Potency means the concentration at half of the fitted maximal effect.
SMILES,L3MBTL1 block,Sfp inh,BAZ2B inh,HP1b binding inh,JMJD2A Tudor,G9a inh
COc1ccc(S(=O)(=O)N2CCN(CC3CC=CCC3)CC2)cc1 (stereo not given),/,-3.3%,2.8%,27.4%,-13.3%,20.9%
Cn1c(=O)n(C)c2cc([N+](=O)[O-])c(N3CCN(S(C)(=O)=O)CC3)cc21,3.5%,6.6%,50.1µM*,28.1%,-8.3%,1.1%[59 µM]
O=C(O)COc1c(-c2ccco2)oc2ccccc2c1=O,/,11.1%,-1.6%,40.0%,-4.2%,44.7µM*
COCc1cc(CNC(=O)C2CCC(=O)N(Cc3cccc(OC)c3)C2)[nH]n1 (stereo not given),/,-1.6%,-2.9%,26.3%,-7.4%,/
O=C1NCCCC2c3cc(O)c4ccccc4c3OC12N1CCCCC1 (stereo not given),-16.8%,20µM*,?,/,/,3.55µM*
N[C@H](C(=O)O)c1nn[nH]n1,/,89.1µM*,/,/,/,/
CS(=O)(=O)c1cccc(C(=O)N(CCc2ccccc2)Cc2cccs2)c1,/,-15.2%,8.2%,25.4%,0.0%,79.4µM*
Cc1c(NC(=O)Oc2ccccc2)sc(=S)n1C,/,56.2µM*,?,-13.6%,-30.8%,44.7µM*
CCCOCc1ccc(O)c2ncccc12,28.2µM*,24.2%,12.6µM*,34.8%,56.2µM*,20.0%[59 µM]
CC(=O)c1ccc(NC(=S)NNC(=O)c2ccccc2[N+](=O)[O-])cc1,-2.8%[11.4 µM],-21.5%,50.1µM*,-10.2%,-10.1%[57.1 µM],?
O=C(c1ccc(C#Cc2ccccc2)o1)N1CCN(c2ccccn2)CC1,-22.3%,?,?,?,-18.4%,44.7µM*
COc1ccc(NC(=O)CN2C(=O)NC3(CCCC3)C2=O)cc1S(=O)(=O)N1CCCCC1,1.4%,/,5.5%,20.1%,-13.4%,8.4%[59 µM]
COc1ccccc1CNC(=O)CCC1N=C2c3ccccc3N=C(SCc3ccc(C)cc3)N2C1=O (stereo not given),/,/,-13.2%,46.9%,-17.0%,-22.3%[59 µM]
CCS(=O)(=O)N1CCC(C(=O)Nc2ccccc2OC)CC1,7.4%,11.0%,-2.5%,16.1%,-5.9%,26.3%
c1nnc(NC2=NCCCCC2)s1,9.6%,14.4%,-1.0%,4.6%,-9.3%,-9.0%[59 µM]
O=C(N/N=C/c1ccccc1Br)c1cccc(S(=O)(=O)N2CCOCC2)c1,-1.0%,/,4.2%,36.0%,-20.1%,-13.7%[12.7 µM]
CC(C)Oc1cccc(C(=O)NC(=S)Nc2ccc(N3CCN(C)CC3)cc2)c1,-16.1%,70.8µM*,39.8µM*,?,50.1µM*,/
CCOc1cc(/C=N/Nc2nc(=O)[nH]nc2C)ccc1O,6.4%,70.8µM*,-16.9%,20.9%,?,16.0%
COc1cccc(CC(=O)OCC(=O)N2CCN(c3ccc(F)cc3)CC2)c1,/,-0.1%,5.3%,5.1%,-7.3%,/
Cc1cccc2cc(CNCC3CCCO3)c(Cl)nc12 (stereo not given),7.3%,-8.3%,-8.2%,25.9%,-8.0%,7.4%[12.7 µM]
N/C(=N\OC(=O)c1ccc(Cl)cc1[N+](=O)[O-])c1ccccn1,-1.7%,15.6%,-13.2%,13.5%,?,/
Cc1ccc2nc(N/N=C/c3ccco3)cc(C)c2c1,-10.6%,-0.6%,44.7µM*,-4.4%,?,?
CCc1nc(SCC(=O)NNC(=O)c2ccc(OC)cc2)c2ccccc2n1,6.8%,12.4%,-20.7%,-11.6%,50.1µM*,10.7%
Cc1ccccc1C(=O)N/N=C/c1ccccn1,28.3%,70.8µM*,4.0%,5.1%,?,-3.4%
CC1CCC(NC(=O)CCS(=O)(=O)c2ccc3c(c2)CCN3C(=O)C2CC2)CC1 (stereo not given),/,0.4%,-3.4%,-5.5%,-20.3%,-7.3%
Cc1ccc(S(=O)(=O)N2CCN(C(=O)CCOc3ccccc3C)CC2)cc1C,-4.5%,/,11.4%,23.3%,-4.8%,-50.8%
Cc1ccccc1CNC(=O)c1nn(-c2ccccc2F)nc1CO,/,/,3.0%,9.7%,-20.4%,-42.3%[59 µM]
